About 83,000 compounds went through this panel and 20% of them were active in at least one assay; those are over-represented in the sample as a whole.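 96-well plates, one dose, 48 hours. Percent growth reported; active if below 10.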 Unmarked numbers belong to inactive results. The source made the active and inactive calls.
How the values were obtained:
Assay in all cases: NCI-60 one-dose screen, 48 h (100 = growth as untreated, 0 = no growth, -100 = all killed)
Conditions in all cases: 10 µM unless noted
HCT-15 colon = test system: HCT-15 colon
HT29 colon = test system: HT29 colon
SNB-75 CNS = test system: SNB-75 CNS
SNB-19 CNS = test system: SNB-19 CNS
PC-3 prostate = test system: PC-3 prostate
UACC-62 melanoma = test system: UACC-62 melanoma
LOX IMVI melanoma = test system: LOX IMVI melanoma
SK-MEL-28 melanoma = test system: SK-MEL-28 melanoma
SK-MEL-5 melanoma = test system: SK-MEL-5 melanoma
U251 CNS = test system: U251 CNS

SMILES | growth (HCT-15 colon) | growth (HT29 colon) | growth (SNB-75 CNS) | growth (SNB-19 CNS) | growth (PC-3 prostate) | growth (UACC-62 melanoma) | growth (LOX IMVI melanoma) | growth (SK-MEL-28 melanoma) | growth (SK-MEL-5 melanoma) | growth (U251 CNS)
COc1cc2nc(N3CCCC3)nc(NCC3CCCCC3)c2cc1OC | -70.9% (active) | -24.8% (active) | 93.4% | 82.9% | 25.1% | 87% | -92.8% (active) | -86.4% (active) |  | 
COc1cccc(NC(=O)c2sc3nc(C)c(C(C)=O)cc3c2N)c1 | 35.9% | 38.7% | 22.7% | 40.2% | 47.8% | 26.7% | 47.2% | 71% |  | 
CC1=C[C@H]2c3c(c(O)c(O)c4oc5c(C)cccc5c(=O)c34)[C@H](c3cc(O)c(O)c4oc5c(C)cccc5c(=O)c34)[C@H]2C(C)(C)C1 | 12.5% | 21% | -25.7% (active) | 15.2% | 10.1% | -43% (active) | -85.8% (active) | 26.6% |  | 
Cc1ccc(NS(=O)(=O)c2ccc(-c3cnc(C4CC4)o3)cc2)cc1C | 19.5% | -10.4% (active) | -7.43% (active) | 46.8% |  | 24.1% | 39.4% | 66% | -3.9% (active) | 
CN1CCN(CCCOc2cccc3nc(Nc4ccc(Cl)c(F)c4)ccc23)CC1 | -48.3% (active) | -59.7% (active) | 48.2% |  | 39% | -55.5% (active) | -96.1% (active) | 18.1% |  | 26.1%
COc1cc(C2CC(=O)c3ccccc3N2)cc(OC)c1OC (stereo not drawn) | 102% | 77.8% | 94.7% | 97.1% |  | 94.1% | 104% | 107% |  | 
Cc1cc(N2CCCC2)nc(NC2CCCC(Nc3ccnc4cc(Cl)ccc34)C2)n1 (stereo not drawn) | -52% (active) | -70% (active) | -68.6% (active) |  | -58.1% (active) | -79.8% (active) | -94.2% (active) | -77.5% (active) |  | 
Brc1ccc(-c2csc(Nc3ccccn3)n2)cc1 | 138% | 97.8% | 93.4% |  |  | 75.5% | 214% | 149% | 75.5% | 166%
O=C1c2ccccc2C(=O)c2c(N=Nc3[nH]c(=S)[nH]c3O)cccc21 | 23.2% | 9.93% (active) | -20.2% (active) |  |  | 32.5% | 34.1% | 52% | 13.8% | 12.8%
CN1CCN(CCCOc2cccc3nc(Nc4cc(Cl)cc(Cl)c4)ccc23)CC1 | -73.6% (active) | -80.1% (active) | 36.4% |  | 3.25% (active) | -57.7% (active) | -92.9% (active) | -51.2% (active) |  | -1.53% (active)
CCCN1CCN(c2ccc3nc(-c4ccc5nc(-c6ccc(OCC)cc6)[nH]c5c4)[nH]c3c2)CC1 | -56.5% (active) | -69% (active) | 50.3% |  | -69.5% (active) | 51.4% | -95% (active) | 48.4% | 28.9% | 
CCOc1ccc(-n2nc(C(=O)Nc3cc(OC)c(OC)c(OC)c3)nc2-c2cc(OC)c(OC)c(OC)c2)cc1 | 82.1% | 84.6% | 65.6% |  | 70.2% |  | 89% |  |  | 85.1%
CC1=C[C@H]2c3c(c(O)c(O)c4oc5cc(O)ccc5c(=O)c34)[C@H](c3cc(O)c(O)c4oc5cc(O)ccc5c(=O)c34)[C@H]2C(C)(C)C1 | 33.4% | 20.2% | 21.3% |  | 29.7% | 5.54% (active) | 16.2% | 46.9% |  | 14.8%
COc1cccc(-c2nc3sccn3c2-c2ccnc(NCCCNS(=O)(=O)c3cccc(F)c3)c2)c1 | 13.7% | 38.7% | 29.3% |  | 13.6% | -32.7% (active) | 23.7% | 42.6% | -31.2% (active) | 
CC1SC(c2ccc(N(C)C)cc2)N(NC(=O)C(O)(c2ccccc2)c2ccccc2)C1=O (stereo not drawn) | 83.8% | 93.8% | 96.6% |  |  | 79.9% | 87.7% | 111% | 98.8% | 91.4%
Nc1n[nH]c2ccc([C@@H]3Nc4cc5c(cc4[C@H]4C6CCC(C6)[C@@H]34)C(=O)NC5)cc12 (stereo partly drawn) | 15.2% | 12% | 2.29% (active) |  | 16.8% | 38.9% | 18.2% | 59.2% |  | 18.1%
CC(C)CSc1nc(N)nc2c1ncn2C1OC(CO)C(O)C1O (stereo not drawn) | 92.7% | 103% | 101% |  |  | 92.8% | 95.3% | 112% |  | 101%
CS(=O)(=O)c1ccc(-n2nc(-c3ccc(Br)cc3)c3ccccc3c2=O)cc1 | 93.4% | 101% | 70.5% |  |  | 97% |  | 113% |  | 97.1%
Cc1nc(/N=C(\N)NC(=O)Nc2cccc([N+](=O)[O-])c2)sc1C | 30.1% | 42.8% | 58.3% |  | 77.1% | 63.1% | 71.7% | 80.5% | 91.1% | 
C=CC(=O)Nc1cccc(Nc2nc(SC)nc(-c3cccc([N+](=O)[O-])c3)c2C#N)c1 | 52.2% | 33.7% | 23.2% |  | 37.5% | 65.7% | 46.1% | 25.3% | 55.2% | 
O=C1NC(=S)NC(=O)C1CC(=O)n1c(-c2ccccc2)nc2ccccc21 | 94.3% | 106% | 66.5% |  | 97.7% | 94.9% | 88.7% | 112% | 98.5% | 
COc1cccc(C2=NN3C(C2)c2cc(Br)cc(OC)c2OC32CCN(Cc3ccccc3)CC2)c1 (stereo not drawn) | 101% | 108% | 89.5% |  |  | 98.7% | 94.2% | 107% | 99.5% | 98.8%
C=CC(=O)Nc1cccc(-c2nc(SC)nc(Nc3ccccc3OC)c2C#N)c1 | 16.9% | 2.25% (active) | 24.4% |  | 31.9% | 75% | 16.9% | 50.8% | 66.7% | 
Cc1cc2c3ccccc3ccc2[n+]2ccccc12 | 105% | 69% | 14.6% |  |  | 59.8% | 74.4% | 14.9% | -44.8% (active) | 6.05% (active)
C=C(C)C(=O)Nc1ccc(NC(C)C)cc1 | 125% | 114% | 102% |  |  | 118% | 114% | 119% | 134% | 123%
CC[N+](CC)=c1sc2c(s1)C(c1ccc(Cl)cc1)Oc1ccc(Cl)cc1-2 (stereo not drawn) | 62.9% | 0.814% (active) | 4.43% (active) |  | 3.92% (active) | -2.82% (active) | -62.7% (active) | 18% |  | -53.8% (active)
CN(CCCCCl)P(=O)(OCc1ccc([N+](=O)[O-])o1)C(F)(F)c1ccc(CC(=O)NC[C@@H](O)/C=C\[C@@H](O)[C@H](CO)Cc2ccccc2)cc1 (stereo partly drawn) | 96.2% | 77% | 95.4% |  |  | 74.4% | 60.4% | 97.8% | 97.1% | 93.7%
CC(=O)c1cc2c(N)c(C(=O)Nc3ccccc3)sc2nc1C | 60.3% | 67.3% | 66.8% |  |  | 31.5% | 85.4% | 78.4% |  | 73.5%
CC1=CC(=NN=c2cc(C)n([O-])c(C)c2)C=C(C)[N+]1=O | 94.4% | 74.6% | 64.7% |  | 91.9% | 80.3% | 41.7% | 80.8% |  | 

Reference: PubChem BioAssay (NCI)
